Assay results published in PubChem BioAssay.
Values without a mark were called inactive. Calls of active or inactive are those of the source.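 How the source made its calls: active means z-score of at least 1.8 in each of two replicates, scored against plate mean and spread of sample wells; inactive means the rest.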

assay: viability rescue of complex I mutant cybrids, primary screen, cell-based, galactose medium, ATP luminescence (AID 1645843); conditions: complex I mutant cybrid cells, 72 h, stronger effect = higher value;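 further: positive z means more ATP and so rescue of galactose-driven cybrid death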

| SMILES | z-score |
| --- | --- |
| NC(=O)NCc1cn(CC2CCN(C(=O)CC3CCCCCC3)CC2)nn1 | -0.605 |
| CCn1nc(C(C)C)cc1C(=O)N1CCC(n2cc(CC(C)C)nn2)CC1 | -0.55 |
| CCCCCNC(=O)N1CCC2(CC1)Nc1ccccc1N(CC1CC1)C2=O | 0.705 |
| Cc1cccc2c(C(=O)N(C)C(C)C)cc(-c3cnn(C(C)C)c3)nc12 | 2.17 (active) |
| CN(C)C(=O)c1cccnc1-c1ccc2ncccc2c1 | -0.545 |
| C=C1C2(C(=O)N3CCC(c4ccccc4F)C3)CCC(C2)C1(C)C (stereo unspecified) | 1.09 |
| COc1cc(C)ccc1C(=O)N1CCC(Cn2cc(C3CC3)nn2)CC1 | -0.52 |
| COc1ccc2nc(Cn3cnc4sc(C)cc4c3=O)[nH]c2c1 | 0.395 |
| CCC(CC)(CCC#N)CNC1CCOC(C)(C)C1 (stereo unspecified) | -0.485 |
| CCc1nc(C)ccc1OCC(=O)N1CCc2[nH]nc(C3CCC3)c2C1 | -0.6 |
| COC(=O)CCC(=O)N1CCc2[nH]nc(-c3ccc4c(c3)OCO4)c2C1 | -0.12 |
| Cn1ccnc1-c1ccccc1C(=O)N1CCN(Cc2cccc(Cl)c2)CC1 | 0.665 |
| CN(C)Cc1cn(CC2CCN(C(=O)CC3CCCCCC3)CC2)nn1 | -0.47 |
| CCC(CC)(CCC#N)CNCC1(N2CCOCC2)CCCC1 | -0.575 |
| O=c1cc(-c2ccccc2Cl)nc(-c2ccc(CN3CCC[C@@H](O)C3)cc2)[nH]1 | -0.605 |
| CCc1nc(C)ccc1OCC(=O)N1CCc2[nH]nc(C3CC3)c2C1 | -0.685 |
